# Results published in ChEMBL document CHEMBL4513216, “Probing the Open Global Health Chemical Diversity Library for Multistage-Active Starting Points for Next-Generation Antimalarials” (ACS Infect Dis, 2020).
# Hit rate of the full screen: of about 68,000 compounds, about 2,700 (4%) showed an effect of 50% or more. For the sample, strong results were picked, then their nearest neighbours and some compounds at random.
# System: Plasmodium berghei
# Test: Screen against P. berghei liver stage (PbLuc), transformed with Luciferase, at 2uM
# Format: functional, HepG2
# Settings: tested at 2 uM
row,Structure (SMILES),INHIBITION
1,c1cnn([C@@H]2CN(Cc3nccs3)[C@@H]3CCCO[C@@H]32)c1,13.61%
2,COCc1cnc2n1CCN(C(=O)C1=CCCC1)C2C (stereo not drawn),53.46%
3,CCN(C)c1cc(CNC(=O)CNC(=O)CC2CCCCC2)ccn1,-15.05%
4,CCN(C(=O)c1cccc2c1OCO2)c1ccccc1,-0.15%
5,CC(=O)N(Cc1noc(C)n1)C1CCN(Cc2ncc(C(C)C)o2)C1 (stereo not drawn),8.06%
6,COCCC1(C(=O)O)CCCN(C(=O)c2cc(C)oc2C)C1 (stereo not drawn),-11.55%
7,Cc1cc(CN(C)C(=O)CN2CCCCCC2=O)no1,33.35%
8,Cn1cc(C2CCCN2Cc2csc(Cc3ccccc3)n2)cn1 (stereo not drawn),3.48%
9,COCCC(=O)NCCCOC1CCCc2ccccc21 (stereo not drawn),-15.49%
10,CCN1CC(C(=O)NCc2ccnc(-n3cccn3)c2)CC1=O (stereo not drawn),2.46%
11,Cc1nc2c(C)cccc2cc1C(=O)N1CCC2(CCN(C)CC2)C1,-30.77%
12,O=C(C1CCCN(C2CCOCC2)C1)N1CCc2ncccc2C1 (stereo not drawn),34.71%
13,CC(C)(NCC(=O)NCCC#N)c1ccc2c(c1)OCCO2,-9.66%
14,Fc1cccc(Cl)c1Cn1ncnc1CSCCN1CCCC1,2.76%
15,CC(=O)N(Cc1ncc(C)o1)C1CCN(Cc2ccccc2F)C1 (stereo not drawn),20.35%
16,Cc1nc(CN2CCCC(NCCCOc3ccc(F)cc3)C2)no1 (stereo not drawn),4.18%
17,CCc1oc(C(=O)NC(C)Cc2cnccn2)cc1CN1CCCC1 (stereo not drawn),12.11%
18,Cc1nc(CNCC2CN(C)CCO2)cs1 (stereo not drawn),-50.23%
19,CC(C(=O)NCc1ccnc(N2CCCCCC2)c1)n1cccn1 (stereo not drawn),53.33%
20,Cc1cccc(N2CC(c3nnc(N)s3)CC2=O)c1 (stereo not drawn),52.23%
21,CCS(=O)(=O)CCN1CCCC1c1noc(C2CC2)n1 (stereo not drawn),51.21%
22,CN(C)C(=O)N1CCN(c2ccc3ccc(C(=O)NC4CC4)cn23)CC1,23.26%
23,CC(C)c1cc(NC(=O)CN2CCCC2Cn2cncn2)on1 (stereo not drawn),-98.79%
24,COC(=O)CC1CSCCN1C(=O)CCc1c(C)nn(C)c1C (stereo not drawn),26.7%
25,Cc1cccn2cc(CC(=O)N3CCCC(n4cncn4)C3)nc12 (stereo not drawn),-45.23%
26,CCCC(=O)N1CCC2(CC1)COC2,54.01%
27,COC1CCN(C(=O)CC(C)(C)C)CC(=O)N(C)c2ccccc21 (stereo not drawn),51.71%

row,Structure (SMILES),INHIBITION
1,CCc1noc(CN2CCCC(Cn3nc(C)nc3C)C2)n1 (stereo not drawn),21.39%
2,COc1nccnc1N1CCCC2(C1)C(=O)N(C)c1ccccc12 (stereo not drawn),-8.8%
3,O=C(CCc1ccc(F)cc1)NS(=O)(=O)c1ccc2c(c1)OCCO2,-15.92%
4,CC(C)NCC1(COc2ccccc2)C[C@@H](O)[C@@H](O)C1 (stereo partly drawn),71.58%
5,Clc1ccccc1CCN1CCN(c2ccc3nncn3n2)CC1,50.77%
6,NS(=O)(=O)N1CCC(C(=O)Nc2cccc(OC(F)F)c2)CC1,50.98%
7,Cc1noc(C)c1C(=O)N1CC[C@H]2C[C@@H](c3nccs3)O[C@@H]2C1,-17.88%
8,CC(C)N(CCO)C(=O)C1CCC(=O)N(CCc2cccc(F)c2)C1 (stereo not drawn),66.74%
9,O=C(CCN1CCOCC1)N1CCC(Cc2ccc(CO)cc2)C1 (stereo not drawn),-11.66%
10,COc1cccn(Cc2nnc(-c3cccnc3)o2)c1=O,-16.19%
11,CCOCc1cnc2n1CCN(C(=O)C1=CCCC1)C2C (stereo not drawn),21.92%
12,O=C1CCC2(CCC(NCc3ccoc3)CC2)N1 (stereo not drawn),-29.46%
13,COc1ccc(CN2CC[C@H]3[C@H]2CC(=O)N3Cc2cccc(C)n2)cc1,3.55%
14,CNC(=O)[C@@H]1C[C@@H](n2cc(-c3ccc(CN4CC=CC4)cc3)nn2)CN1,-21.75%
15,COCCOCC(=O)NC1CCN(c2ccccn2)CC1,-1.01%
16,COc1ccc2c(c1)c(C(=O)Nc1nnn[nH]1)cn2C(C)C,-2.44%
17,CN1CCN(C(=O)c2cn(Cc3ccccc3)c3ncccc23)CC1,46.61%
18,COCC1CC2(CCN(c3cc(OC)ncn3)CC2)CN1C(C)C (stereo not drawn),-0.45%
19,c1ccc2oc(CCCN3CCCC3c3noc(C4CC4)n3)nc2c1 (stereo not drawn),18.86%
20,CC(C)N(C)C(=O)C1CCC(=O)N(CCc2cccc(F)c2)C1 (stereo not drawn),68.39%
21,c1ccc(CO[C@@H]2CC[C@H]3[C@H]2OCCN3Cc2ccsc2)nc1,22.62%
22,O=S(=O)(N1CCCC1)N1CC(c2ccnc(Nc3ccccn3)n2)C1,17.72%
23,CCn1ccnc1CN1CCN(Cc2cccc(C#N)c2)CC1,-49.45%
24,Cc1nc(C)n(CC2CCCN(Cc3noc(C)n3)C2)n1 (stereo not drawn),17.31%
25,CC(C)N(CCO)C(=O)C1CCC(=O)N(CCc2ccc(Cl)cc2)C1 (stereo not drawn),17.2%
26,CC(C)(C)CC(=O)NCC(=O)Nc1ccn(Cc2ccccc2)n1,43.87%
